Laboratory results as given in the supplement of paper PMC11732987, “Enantioselective OTUD7B fragment discovery through chemoproteomics screening and high-throughput optimisation” (Communications Chemistry, 2025).

Experiments:
Assay in all cases: log2 ratio of Biotin-Ahx-Ub-VS probe labelling (fragment/DMSO); higher = less target engagement (more negative = stronger competition), active = hit call of the paper (q ≤ 0.05, log2 ratio ≤ -1)
Details in all cases: compound concentration: 200 uM; treatment time: 3 h
OTUD6B = target: T1, OTUD6B (UniProt Q8N6M0)
T1 sequence (whole entry): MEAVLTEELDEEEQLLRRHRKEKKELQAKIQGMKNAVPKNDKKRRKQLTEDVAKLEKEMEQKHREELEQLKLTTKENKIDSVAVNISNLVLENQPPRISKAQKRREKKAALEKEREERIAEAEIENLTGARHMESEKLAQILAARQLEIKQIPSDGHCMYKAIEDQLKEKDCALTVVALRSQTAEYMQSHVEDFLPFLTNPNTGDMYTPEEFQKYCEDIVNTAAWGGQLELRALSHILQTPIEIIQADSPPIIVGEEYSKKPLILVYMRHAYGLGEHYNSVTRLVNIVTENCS
Summary of the method: (§1)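 In triplicate, 495 µg of HEK293T lysate per sample was incubated with fragment at 200 µM or vehicle for 3 h. Biotin-Ahx-Ub-VS was then added to 0.5 µM final for 1 h, and labelled DUBs were captured with NeutrAvidin, digested with LysC and trypsin, and measured by diaPASEF LC-MS/MS. Data are average log2 fragment/vehicle ratios by unpaired t-test from global-median-normalised Spectronaut label-free quantities, restricted to proteins with ≥2 unique peptides.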

OTUD7B = target: T2, OTUD7B (UniProt Q6GQQ9)
T2 sequence (whole entry): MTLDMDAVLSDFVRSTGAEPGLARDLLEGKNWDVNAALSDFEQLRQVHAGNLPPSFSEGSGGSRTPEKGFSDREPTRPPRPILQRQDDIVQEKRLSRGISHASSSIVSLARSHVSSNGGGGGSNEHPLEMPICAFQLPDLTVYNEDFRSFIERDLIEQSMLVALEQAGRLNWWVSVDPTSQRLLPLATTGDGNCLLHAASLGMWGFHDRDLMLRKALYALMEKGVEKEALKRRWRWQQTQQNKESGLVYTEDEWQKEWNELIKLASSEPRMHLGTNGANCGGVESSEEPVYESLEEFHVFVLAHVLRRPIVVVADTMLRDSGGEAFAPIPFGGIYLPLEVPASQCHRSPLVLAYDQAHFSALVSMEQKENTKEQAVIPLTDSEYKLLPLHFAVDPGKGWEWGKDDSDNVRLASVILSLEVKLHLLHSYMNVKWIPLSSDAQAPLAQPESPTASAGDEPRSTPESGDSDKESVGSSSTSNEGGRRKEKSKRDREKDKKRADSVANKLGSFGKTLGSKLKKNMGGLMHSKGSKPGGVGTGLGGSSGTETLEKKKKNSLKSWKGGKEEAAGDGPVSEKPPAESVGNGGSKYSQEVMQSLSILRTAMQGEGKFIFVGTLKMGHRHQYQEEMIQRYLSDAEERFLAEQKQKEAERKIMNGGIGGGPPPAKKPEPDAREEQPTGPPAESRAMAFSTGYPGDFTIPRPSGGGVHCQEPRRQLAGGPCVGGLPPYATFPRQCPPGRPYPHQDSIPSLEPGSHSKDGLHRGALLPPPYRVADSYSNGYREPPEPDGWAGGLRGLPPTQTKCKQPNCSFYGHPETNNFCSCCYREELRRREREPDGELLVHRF
Summary of the method: as §1

PRPF8 = PRPF8 (UniProt Q6P2Q9)
Summary of the method: as §1

PSMD7 = target: T3, PSMD7 (UniProt P51665)
T3 sequence (whole entry): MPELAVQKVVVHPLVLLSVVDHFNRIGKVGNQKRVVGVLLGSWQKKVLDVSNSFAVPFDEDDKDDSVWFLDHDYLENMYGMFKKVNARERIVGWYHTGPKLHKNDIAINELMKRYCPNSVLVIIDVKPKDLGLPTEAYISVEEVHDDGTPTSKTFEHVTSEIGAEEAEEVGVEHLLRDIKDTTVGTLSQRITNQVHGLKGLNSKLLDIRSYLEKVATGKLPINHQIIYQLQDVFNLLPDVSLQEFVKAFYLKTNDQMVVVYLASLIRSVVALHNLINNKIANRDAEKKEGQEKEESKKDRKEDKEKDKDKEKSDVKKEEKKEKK
Summary of the method: as §1

UCHL1 = UCHL1 (UniProt P09936)
Summary of the method: as §1

UCHL3 = target: T4, UCHL3 (UniProt P15374)
T4 sequence (whole entry): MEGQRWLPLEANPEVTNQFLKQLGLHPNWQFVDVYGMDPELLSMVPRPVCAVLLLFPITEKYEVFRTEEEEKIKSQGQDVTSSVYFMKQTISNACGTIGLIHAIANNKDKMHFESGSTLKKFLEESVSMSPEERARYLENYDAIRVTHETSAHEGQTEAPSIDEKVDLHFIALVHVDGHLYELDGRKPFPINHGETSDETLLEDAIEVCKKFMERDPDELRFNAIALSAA
Summary of the method: as §1

UCHL5 = target: T5, UCHL5 (UniProt Q9Y5K5)
T5 sequence (whole entry): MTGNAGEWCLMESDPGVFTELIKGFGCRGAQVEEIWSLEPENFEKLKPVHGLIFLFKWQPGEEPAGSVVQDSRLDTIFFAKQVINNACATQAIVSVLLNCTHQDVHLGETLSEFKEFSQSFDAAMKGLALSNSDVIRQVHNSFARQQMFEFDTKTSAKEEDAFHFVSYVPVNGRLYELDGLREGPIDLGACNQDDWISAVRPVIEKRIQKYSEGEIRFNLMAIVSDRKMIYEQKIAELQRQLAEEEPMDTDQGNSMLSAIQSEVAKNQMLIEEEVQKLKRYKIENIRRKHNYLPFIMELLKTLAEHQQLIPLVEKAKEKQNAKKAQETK
Summary of the method: as §1

USP10 = USP10 (UniProt Q14694)
Summary of the method: as §1

USP15 = target: T6, USP15 (UniProt Q9Y4E8)
T6 sequence (whole entry): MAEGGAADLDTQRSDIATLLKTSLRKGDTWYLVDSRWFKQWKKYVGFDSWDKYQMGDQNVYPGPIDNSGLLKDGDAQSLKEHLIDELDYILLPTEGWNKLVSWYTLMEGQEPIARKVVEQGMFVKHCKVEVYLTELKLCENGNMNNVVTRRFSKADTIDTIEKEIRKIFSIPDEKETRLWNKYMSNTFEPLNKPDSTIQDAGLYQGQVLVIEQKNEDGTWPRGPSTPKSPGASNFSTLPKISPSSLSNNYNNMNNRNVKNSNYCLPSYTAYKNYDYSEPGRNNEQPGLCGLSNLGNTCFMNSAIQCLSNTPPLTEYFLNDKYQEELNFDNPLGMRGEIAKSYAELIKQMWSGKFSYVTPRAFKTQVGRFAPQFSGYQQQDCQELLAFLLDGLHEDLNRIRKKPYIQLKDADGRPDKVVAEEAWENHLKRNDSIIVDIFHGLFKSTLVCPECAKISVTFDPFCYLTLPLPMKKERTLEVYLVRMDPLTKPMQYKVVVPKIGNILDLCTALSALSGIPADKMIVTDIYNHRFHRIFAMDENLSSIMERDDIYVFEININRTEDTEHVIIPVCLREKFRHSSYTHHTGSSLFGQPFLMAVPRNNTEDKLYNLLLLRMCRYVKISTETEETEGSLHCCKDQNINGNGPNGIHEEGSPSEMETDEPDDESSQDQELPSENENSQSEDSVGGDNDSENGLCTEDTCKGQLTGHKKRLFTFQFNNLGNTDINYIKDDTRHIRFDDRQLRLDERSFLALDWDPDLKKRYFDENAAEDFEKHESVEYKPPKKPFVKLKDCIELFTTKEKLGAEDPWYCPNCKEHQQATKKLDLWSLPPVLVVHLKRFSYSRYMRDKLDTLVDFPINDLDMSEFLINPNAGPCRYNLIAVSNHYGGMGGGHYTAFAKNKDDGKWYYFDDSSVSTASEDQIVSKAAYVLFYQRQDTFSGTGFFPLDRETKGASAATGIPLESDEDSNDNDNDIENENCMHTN
Summary of the method: as §1

USP16 = USP16 (UniProt Q9Y5T5)
Summary of the method: as §1

Measured: log2 ratio of Biotin-Ahx-Ub-VS probe labelling

Chain of USP16 (Q9Y5T5 whole entry, looked up): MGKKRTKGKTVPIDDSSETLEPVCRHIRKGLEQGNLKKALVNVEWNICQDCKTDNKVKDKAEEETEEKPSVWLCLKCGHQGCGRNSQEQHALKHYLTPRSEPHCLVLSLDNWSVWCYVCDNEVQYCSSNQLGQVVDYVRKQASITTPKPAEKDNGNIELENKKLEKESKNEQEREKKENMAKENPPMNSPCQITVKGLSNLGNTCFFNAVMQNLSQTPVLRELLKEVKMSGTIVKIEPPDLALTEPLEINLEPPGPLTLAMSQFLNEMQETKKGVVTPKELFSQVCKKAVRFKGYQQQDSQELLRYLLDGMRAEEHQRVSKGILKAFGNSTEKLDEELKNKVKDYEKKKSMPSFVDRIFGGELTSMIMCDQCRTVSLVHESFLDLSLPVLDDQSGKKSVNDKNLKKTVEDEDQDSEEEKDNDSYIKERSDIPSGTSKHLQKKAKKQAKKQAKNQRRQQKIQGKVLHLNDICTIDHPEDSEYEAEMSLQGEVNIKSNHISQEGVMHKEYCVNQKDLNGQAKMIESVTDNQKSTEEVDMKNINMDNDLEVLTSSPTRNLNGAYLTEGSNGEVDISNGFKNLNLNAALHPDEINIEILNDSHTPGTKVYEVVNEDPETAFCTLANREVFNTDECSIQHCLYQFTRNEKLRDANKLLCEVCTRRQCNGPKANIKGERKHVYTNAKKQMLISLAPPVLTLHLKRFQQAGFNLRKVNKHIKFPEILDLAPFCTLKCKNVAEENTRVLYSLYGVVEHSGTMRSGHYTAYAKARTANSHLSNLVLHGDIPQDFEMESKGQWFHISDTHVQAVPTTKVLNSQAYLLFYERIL
Chain of USP10 (Q14694 whole entry): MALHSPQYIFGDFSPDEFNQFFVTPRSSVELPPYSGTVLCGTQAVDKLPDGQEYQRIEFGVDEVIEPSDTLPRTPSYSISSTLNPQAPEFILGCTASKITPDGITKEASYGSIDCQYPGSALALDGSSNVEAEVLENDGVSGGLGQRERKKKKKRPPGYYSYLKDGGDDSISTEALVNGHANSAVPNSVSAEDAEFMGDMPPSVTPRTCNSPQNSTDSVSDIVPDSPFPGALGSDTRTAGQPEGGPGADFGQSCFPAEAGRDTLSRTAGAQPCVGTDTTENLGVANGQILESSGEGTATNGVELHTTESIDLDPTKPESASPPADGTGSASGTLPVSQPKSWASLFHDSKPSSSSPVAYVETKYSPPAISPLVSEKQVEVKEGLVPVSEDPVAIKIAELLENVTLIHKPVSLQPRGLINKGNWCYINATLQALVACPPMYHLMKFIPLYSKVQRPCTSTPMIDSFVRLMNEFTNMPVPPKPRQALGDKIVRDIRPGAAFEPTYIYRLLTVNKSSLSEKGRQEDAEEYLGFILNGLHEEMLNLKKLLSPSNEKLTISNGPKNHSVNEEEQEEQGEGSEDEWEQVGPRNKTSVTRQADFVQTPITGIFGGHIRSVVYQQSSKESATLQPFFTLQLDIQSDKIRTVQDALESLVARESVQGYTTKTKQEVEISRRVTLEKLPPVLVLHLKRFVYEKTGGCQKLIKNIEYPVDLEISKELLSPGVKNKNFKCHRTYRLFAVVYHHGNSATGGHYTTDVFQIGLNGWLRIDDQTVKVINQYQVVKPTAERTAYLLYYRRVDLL
Chain of UCHL1 (P09936 whole entry, looked up): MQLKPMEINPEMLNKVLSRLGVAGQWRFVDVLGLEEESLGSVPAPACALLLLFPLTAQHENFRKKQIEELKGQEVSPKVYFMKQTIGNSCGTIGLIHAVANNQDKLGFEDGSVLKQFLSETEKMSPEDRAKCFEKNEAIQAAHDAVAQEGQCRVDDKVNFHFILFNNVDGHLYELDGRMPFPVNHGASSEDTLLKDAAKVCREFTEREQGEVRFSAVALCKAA

O=C(CCl)NCCC1COCCO1 (stereo not given)
active: UCHL1 -1.39
inactive: OTUD6B -0.0161 | OTUD7B -0.0714 | PRPF8 -0.0389 | PSMD7 -0.237 | UCHL3 0.227 | UCHL5 -0.221 | USP10 -0.143 | USP15 0.0547 | USP16 -0.519
